# Data from PMC7862700, “An all-to-all approach to the identification of sequence-specific readers for epigenetic DNA modifications on cytosine”.
# How the values were obtained:
# Experiment in all cases: DAPPL (digital affinity profiling via proximity ligation, sequencing); 10 mM Tris-HCl pH 7.5, 50 mM NaCl, 1 mM DTT, 4% glycerol, room temperature, 30 min; GST-TFs on glutathione beads, 16-mer random dsDNA library, 0.1% formaldehyde crosslink after washing; high values mean tight binding
# Conditions in all cases: protein: recombinant; tags: N-terminal GST; dsDNA, one strand shown
# [1] = molecular target: T1, ELK1 (Homo sapiens, UniProt P19419 1-428)
# T1 sequence: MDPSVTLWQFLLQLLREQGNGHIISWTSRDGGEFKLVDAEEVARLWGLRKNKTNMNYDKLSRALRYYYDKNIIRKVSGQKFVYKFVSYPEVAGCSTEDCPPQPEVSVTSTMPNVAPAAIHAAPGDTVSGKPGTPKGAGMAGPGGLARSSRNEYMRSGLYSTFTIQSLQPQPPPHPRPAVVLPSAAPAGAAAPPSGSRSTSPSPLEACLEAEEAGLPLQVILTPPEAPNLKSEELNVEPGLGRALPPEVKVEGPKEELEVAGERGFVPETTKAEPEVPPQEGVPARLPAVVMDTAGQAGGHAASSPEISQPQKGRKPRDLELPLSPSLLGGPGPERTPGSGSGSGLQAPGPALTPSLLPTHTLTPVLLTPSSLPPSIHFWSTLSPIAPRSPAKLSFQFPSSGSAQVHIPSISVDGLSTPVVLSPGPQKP
# Method in brief: (§1)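 Sequencing on an Illumina NextSeq500 followed washing, crosslinking with 0.1% formaldehyde, proximity ligation (BsaI/T4 ligase, 1 h, 37 °C) and PCR amplification of pools that had been incubated for 30 min at room temperature with 200 nmole of a random double-stranded 16-mer DNA library in Tris/NaCl/DTT/glycerol buffer. Each pool held DNA-barcoded human transcription factors, expressed in yeast as GST fusions and captured on glutathione beads, plus a tag-only sample. Binding signal is a hexamer's read frequency for a factor divided by its frequency in the tag-only sample.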
# [2] = molecular target: T2, GABPA (Homo sapiens, UniProt Q06546 1-454)
# T2 sequence: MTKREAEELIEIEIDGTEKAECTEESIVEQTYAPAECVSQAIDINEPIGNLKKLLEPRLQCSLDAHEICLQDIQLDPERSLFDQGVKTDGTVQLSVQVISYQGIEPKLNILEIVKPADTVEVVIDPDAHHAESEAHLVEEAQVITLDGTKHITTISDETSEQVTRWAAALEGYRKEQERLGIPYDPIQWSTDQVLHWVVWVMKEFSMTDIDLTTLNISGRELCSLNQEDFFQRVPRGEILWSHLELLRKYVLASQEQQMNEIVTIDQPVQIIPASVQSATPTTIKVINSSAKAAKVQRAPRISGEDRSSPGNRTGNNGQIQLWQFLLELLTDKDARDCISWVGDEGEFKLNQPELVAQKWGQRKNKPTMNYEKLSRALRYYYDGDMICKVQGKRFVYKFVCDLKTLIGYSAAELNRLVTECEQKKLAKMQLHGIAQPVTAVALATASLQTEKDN
# Method in brief: as §1
# [3] = molecular target: T3, ERG (Homo sapiens, UniProt P11308 1-479)
# T3 sequence: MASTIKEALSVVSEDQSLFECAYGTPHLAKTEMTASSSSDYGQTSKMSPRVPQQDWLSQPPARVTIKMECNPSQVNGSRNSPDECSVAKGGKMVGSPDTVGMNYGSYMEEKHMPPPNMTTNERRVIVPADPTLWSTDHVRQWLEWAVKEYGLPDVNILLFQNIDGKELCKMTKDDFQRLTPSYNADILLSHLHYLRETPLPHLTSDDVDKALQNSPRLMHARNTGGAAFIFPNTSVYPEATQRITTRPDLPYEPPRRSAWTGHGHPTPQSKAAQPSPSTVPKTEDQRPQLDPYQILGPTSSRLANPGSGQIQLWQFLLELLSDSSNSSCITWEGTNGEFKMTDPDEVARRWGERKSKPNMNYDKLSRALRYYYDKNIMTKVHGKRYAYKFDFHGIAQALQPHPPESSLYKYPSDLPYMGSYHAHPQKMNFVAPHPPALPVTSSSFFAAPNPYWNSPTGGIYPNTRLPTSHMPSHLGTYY
# Method in brief: as §1
# [4] = molecular target: ELF1 (Homo sapiens, UniProt P32519 1-619)
# Chain of ELF1 (P32519 whole entry): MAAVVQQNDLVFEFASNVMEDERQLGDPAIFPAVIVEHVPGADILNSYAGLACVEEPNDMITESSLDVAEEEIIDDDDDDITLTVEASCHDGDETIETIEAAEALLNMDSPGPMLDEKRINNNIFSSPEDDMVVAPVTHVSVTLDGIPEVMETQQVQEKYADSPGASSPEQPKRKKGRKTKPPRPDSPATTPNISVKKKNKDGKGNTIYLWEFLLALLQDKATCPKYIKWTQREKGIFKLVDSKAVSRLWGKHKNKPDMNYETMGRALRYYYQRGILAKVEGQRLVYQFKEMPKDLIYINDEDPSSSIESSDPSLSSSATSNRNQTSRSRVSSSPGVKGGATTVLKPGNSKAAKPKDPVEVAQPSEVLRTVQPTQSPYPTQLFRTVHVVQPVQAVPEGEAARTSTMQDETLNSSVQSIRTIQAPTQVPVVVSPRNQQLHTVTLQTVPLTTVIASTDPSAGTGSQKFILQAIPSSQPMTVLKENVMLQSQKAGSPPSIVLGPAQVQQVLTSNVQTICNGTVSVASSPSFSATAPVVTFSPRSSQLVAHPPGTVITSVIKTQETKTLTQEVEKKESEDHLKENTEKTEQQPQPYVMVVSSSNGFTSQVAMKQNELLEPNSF
# Method in brief: as §1
# [5] = molecular target: T4, EHF (Homo sapiens, UniProt Q9NZC4 1-300)
# T4 sequence: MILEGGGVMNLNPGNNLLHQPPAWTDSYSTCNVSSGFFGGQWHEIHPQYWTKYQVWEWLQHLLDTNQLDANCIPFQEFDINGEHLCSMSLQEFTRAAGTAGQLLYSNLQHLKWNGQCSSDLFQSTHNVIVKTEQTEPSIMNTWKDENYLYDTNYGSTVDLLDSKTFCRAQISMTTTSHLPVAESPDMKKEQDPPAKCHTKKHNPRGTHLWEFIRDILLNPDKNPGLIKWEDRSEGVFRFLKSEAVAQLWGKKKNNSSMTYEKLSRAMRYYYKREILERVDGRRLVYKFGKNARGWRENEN
# Method in brief: as §1
# [6] = molecular target: T5, FEV (Homo sapiens, UniProt Q99581 1-238)
# T5 sequence: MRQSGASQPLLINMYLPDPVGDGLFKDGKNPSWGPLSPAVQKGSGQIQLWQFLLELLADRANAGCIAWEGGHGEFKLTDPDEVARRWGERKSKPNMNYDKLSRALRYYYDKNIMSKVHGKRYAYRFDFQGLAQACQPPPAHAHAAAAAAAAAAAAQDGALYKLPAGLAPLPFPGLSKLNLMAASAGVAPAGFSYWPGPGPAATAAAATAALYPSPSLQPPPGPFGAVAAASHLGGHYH
# Method in brief: as §1
# [7] = molecular target: ETV5 (Homo sapiens, UniProt P41161 1-510)
# Chain of ETV5 (P41161 whole entry): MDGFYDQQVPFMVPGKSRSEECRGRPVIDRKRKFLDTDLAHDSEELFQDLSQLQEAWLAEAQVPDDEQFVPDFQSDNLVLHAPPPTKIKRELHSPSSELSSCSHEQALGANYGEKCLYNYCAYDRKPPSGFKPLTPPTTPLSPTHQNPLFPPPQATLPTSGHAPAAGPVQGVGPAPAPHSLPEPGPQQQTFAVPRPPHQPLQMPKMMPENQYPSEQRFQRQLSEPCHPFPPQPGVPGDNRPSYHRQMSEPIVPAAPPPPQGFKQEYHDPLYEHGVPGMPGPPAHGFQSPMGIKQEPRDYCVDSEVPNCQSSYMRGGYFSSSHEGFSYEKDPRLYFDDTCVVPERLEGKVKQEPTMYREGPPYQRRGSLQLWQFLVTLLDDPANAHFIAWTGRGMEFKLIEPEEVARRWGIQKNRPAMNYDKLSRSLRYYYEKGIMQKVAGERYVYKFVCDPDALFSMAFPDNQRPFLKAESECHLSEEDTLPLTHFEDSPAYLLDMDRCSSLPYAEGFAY
# Method in brief: as §1
# [8] = molecular target: ELF4 (Homo sapiens, UniProt Q99607 1-663)
# Chain of ELF4 (Q99607 whole entry): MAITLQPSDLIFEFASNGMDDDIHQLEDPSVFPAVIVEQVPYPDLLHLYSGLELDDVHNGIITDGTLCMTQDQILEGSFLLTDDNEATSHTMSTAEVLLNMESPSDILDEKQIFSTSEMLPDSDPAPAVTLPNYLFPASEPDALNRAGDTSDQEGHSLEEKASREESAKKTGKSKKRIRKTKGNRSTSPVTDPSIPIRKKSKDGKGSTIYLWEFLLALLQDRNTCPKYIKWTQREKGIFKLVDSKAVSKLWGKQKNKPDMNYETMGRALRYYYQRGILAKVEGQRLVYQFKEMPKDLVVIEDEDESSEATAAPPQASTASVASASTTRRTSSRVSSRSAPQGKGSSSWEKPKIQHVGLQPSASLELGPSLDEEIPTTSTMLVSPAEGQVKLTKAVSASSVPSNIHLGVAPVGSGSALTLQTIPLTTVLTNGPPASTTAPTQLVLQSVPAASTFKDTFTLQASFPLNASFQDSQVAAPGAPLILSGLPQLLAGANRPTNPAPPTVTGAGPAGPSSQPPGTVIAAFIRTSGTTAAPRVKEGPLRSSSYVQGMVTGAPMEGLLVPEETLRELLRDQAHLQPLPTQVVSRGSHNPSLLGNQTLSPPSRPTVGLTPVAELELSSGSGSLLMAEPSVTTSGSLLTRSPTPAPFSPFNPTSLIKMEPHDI
# Method in brief: as §1
# [9] = molecular target: T6, ETV2 (Homo sapiens, UniProt O00321 1-342)
# T6 sequence: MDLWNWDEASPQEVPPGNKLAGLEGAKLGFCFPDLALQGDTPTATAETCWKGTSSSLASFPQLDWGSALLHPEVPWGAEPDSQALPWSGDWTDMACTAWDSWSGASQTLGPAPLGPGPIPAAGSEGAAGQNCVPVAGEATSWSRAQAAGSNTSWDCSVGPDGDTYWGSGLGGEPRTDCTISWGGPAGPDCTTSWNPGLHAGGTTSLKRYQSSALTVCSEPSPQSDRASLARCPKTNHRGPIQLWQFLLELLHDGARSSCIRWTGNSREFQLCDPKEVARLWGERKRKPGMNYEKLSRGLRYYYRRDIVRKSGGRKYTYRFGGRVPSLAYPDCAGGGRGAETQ
# Method in brief: as §1
# [10] = molecular target: T7, ELF3 (Homo sapiens, UniProt P78545 1-371)
# T7 sequence: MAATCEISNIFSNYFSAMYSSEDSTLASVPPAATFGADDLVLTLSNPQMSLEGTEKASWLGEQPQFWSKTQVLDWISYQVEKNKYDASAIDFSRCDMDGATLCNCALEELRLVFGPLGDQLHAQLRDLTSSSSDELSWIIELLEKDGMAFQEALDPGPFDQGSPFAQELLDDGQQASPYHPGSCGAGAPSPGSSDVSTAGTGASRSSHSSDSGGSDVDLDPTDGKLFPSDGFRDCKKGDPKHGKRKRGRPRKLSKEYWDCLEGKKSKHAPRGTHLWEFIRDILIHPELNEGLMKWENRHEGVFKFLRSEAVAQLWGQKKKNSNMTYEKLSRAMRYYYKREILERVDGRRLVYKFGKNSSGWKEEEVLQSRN
# Method in brief: as §1
# [11] = molecular target: ETV1 (Homo sapiens, UniProt P50549 1-477)
# Chain of ETV1 (P50549 whole entry): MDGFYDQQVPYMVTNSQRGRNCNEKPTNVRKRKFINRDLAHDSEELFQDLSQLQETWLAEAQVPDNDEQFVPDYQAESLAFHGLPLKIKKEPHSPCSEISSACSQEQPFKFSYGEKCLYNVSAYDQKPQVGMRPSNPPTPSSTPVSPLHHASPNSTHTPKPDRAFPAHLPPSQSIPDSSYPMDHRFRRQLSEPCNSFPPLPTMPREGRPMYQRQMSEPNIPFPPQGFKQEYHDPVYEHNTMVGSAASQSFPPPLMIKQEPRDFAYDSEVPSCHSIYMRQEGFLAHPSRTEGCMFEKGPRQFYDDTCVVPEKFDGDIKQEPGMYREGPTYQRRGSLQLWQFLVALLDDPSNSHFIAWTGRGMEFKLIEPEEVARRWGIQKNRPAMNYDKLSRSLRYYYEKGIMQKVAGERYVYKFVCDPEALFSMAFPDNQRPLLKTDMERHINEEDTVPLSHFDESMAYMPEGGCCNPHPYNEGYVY
# Method in brief: as §1
# [12] = molecular target: T8, ETV3L (Homo sapiens, UniProt Q6ZN32 1-361)
# T8 sequence: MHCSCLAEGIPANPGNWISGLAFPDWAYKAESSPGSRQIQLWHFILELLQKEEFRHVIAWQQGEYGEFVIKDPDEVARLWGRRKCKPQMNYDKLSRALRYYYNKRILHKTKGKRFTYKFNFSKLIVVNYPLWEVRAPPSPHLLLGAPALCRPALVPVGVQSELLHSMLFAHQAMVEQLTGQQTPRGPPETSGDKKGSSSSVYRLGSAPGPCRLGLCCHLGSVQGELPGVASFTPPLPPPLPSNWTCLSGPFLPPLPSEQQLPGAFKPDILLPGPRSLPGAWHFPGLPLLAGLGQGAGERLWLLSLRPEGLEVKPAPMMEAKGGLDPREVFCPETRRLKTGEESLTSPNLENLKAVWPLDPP
# Method in brief: as §1
# [13] = molecular target: T9, SPDEF (Homo sapiens, UniProt O95238 1-335)
# T9 sequence: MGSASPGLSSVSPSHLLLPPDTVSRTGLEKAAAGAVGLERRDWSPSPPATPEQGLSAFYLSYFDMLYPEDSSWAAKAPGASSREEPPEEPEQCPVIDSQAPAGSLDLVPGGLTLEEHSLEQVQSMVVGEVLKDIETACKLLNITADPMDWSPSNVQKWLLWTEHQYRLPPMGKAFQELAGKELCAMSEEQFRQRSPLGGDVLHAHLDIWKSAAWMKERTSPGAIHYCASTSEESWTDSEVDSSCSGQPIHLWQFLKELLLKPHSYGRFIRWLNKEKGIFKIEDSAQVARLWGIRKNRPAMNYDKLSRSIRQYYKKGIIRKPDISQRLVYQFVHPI
# Method in brief: as §1
# [14] = molecular target: T10, ETV7 (Homo sapiens, UniProt Q9Y603 1-341)
# T10 sequence: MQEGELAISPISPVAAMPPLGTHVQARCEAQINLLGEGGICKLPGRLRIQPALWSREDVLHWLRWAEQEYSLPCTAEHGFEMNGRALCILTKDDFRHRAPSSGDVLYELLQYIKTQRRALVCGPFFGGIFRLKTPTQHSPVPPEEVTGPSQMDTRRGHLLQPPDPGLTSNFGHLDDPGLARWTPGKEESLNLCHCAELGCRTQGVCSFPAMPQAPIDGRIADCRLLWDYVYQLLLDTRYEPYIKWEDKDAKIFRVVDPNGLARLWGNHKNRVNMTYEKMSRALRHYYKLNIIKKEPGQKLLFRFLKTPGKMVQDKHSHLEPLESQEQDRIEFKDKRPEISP
# Method in brief: as §1
# [15] = molecular target: T11, ETV3 (Homo sapiens, UniProt P41162-2 1-143)
# T11 sequence: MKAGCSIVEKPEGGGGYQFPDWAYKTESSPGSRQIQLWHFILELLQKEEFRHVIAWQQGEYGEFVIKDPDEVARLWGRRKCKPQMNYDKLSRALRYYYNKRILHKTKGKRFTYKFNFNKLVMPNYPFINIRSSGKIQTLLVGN
# Method in brief: as §1
# [16] = molecular target: ETV6 (Homo sapiens, UniProt P41212 1-452)
# Chain of ETV6 (P41212 whole entry): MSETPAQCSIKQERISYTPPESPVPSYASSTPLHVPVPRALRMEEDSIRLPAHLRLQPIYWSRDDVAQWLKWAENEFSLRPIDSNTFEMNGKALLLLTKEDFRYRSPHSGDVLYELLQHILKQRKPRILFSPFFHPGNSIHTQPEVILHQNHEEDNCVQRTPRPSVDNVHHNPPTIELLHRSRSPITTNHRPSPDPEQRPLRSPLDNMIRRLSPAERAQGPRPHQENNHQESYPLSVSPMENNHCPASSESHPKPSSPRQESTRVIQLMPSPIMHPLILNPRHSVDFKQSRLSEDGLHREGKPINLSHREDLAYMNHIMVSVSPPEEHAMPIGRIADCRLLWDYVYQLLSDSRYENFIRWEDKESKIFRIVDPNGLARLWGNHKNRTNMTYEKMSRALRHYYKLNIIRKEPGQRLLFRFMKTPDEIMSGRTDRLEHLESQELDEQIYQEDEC
# Method in brief: as §1
sequence,measurement,setting,value
CGCCGG,binding signal,[1],"1.21 fold enrichment (6-mer frequency, TF over GST control)"
same,binding signal,[2],"1.14 fold enrichment (6-mer frequency, TF over GST control)"
same,binding signal,[3],"1.19 fold enrichment (6-mer frequency, TF over GST control)"
same,binding signal,[4],"1.03 fold enrichment (6-mer frequency, TF over GST control)"
same,binding signal,[5],"1.19 fold enrichment (6-mer frequency, TF over GST control)"
same,binding signal,[6],"1.4 fold enrichment (6-mer frequency, TF over GST control)"
same,binding signal,[7],"1.15 fold enrichment (6-mer frequency, TF over GST control)"
same,binding signal,[8],"1.02 fold enrichment (6-mer frequency, TF over GST control)"
same,binding signal,[9],"1.06 fold enrichment (6-mer frequency, TF over GST control)"
same,binding signal,[10],"1.13 fold enrichment (6-mer frequency, TF over GST control)"
same,binding signal,[11],"1.02 fold enrichment (6-mer frequency, TF over GST control)"
same,binding signal,[12],"1.06 fold enrichment (6-mer frequency, TF over GST control)"
same,binding signal,[13],"1.05 fold enrichment (6-mer frequency, TF over GST control)"
same,binding signal,[14],"1.08 fold enrichment (6-mer frequency, TF over GST control)"
same,binding signal,[15],"1.1 fold enrichment (6-mer frequency, TF over GST control)"
same,binding signal,[16],"1.05 fold enrichment (6-mer frequency, TF over GST control)"
